Experimental data as given in PubChem BioAssay AID504454 (NMMLSC, 2011).
In all, about 340,000 compounds went through this assay and about 1,400 (0.41%) were called active. For the sample, actives were picked, then their nearest neighbours and some compounds at random. Unmarked numbers belong to inactive results.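 How the source made its calls: active means response above a set limit, near 3 SD of response in nonfluorescent compounds (cut at about 42% in these data); inactive means the rest.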

target: Beta-2 adrenergic receptor (Homo sapiens) (UniProt P07550); assay: beta2AR agonists driving receptor internalization, primary screen, cell-based, FAP fluorogen, flow cytometry (AID 504454); details: Am2.2-beta2AR cells, active compounds read high, concentration not given here
Sequence (P07550 whole entry, looked up): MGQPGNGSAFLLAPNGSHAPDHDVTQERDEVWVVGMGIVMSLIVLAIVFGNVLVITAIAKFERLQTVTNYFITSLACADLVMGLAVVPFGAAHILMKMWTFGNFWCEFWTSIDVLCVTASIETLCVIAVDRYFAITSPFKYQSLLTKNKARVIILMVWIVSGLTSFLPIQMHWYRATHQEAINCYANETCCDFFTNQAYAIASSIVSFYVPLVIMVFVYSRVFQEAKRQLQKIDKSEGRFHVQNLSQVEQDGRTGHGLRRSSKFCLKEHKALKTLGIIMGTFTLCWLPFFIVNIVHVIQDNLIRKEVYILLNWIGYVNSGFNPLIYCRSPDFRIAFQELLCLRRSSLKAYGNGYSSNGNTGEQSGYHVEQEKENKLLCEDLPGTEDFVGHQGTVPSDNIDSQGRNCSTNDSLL

Point of comparison: `O=C(Nc1ccc(C(=O)NCc2ccccc2Cl)cc1)C1=CSCCO1`, response -0.39%. Against it:
- COc1ccc(CCNC(=O)C2CCN(c3nn4c(=O)cc(C)nc4s3)CC2)cc1OC — higher, 2.26%
- CSc1ccc(S(=O)(=O)N2CCC(C(=O)NCCc3ccccc3)CC2)cc1 — higher, 21.2%
- COc1cc(O)c2c(=O)c3c(O)c(O)ccc3oc2c1OC — higher, 27.1%
- COCCNC(=O)C1CCN(S(=O)(=O)c2ccc3c(c2)OCCO3)CC1 — lower, -3.08%
- COC(=O)c1ccc(Sc2ccc(F)cc2)c(N)c1 — lower, -3.98%
- Cc1snc(SCc2c(F)cccc2Cl)c1C#N — lower, -7.91%
- Cc1ccc(C(=O)N/C(=C\c2ccco2)C(=O)N2CCSCC2)cc1C — lower, -0.71%
- CS(=O)(=O)NCc1ccc(C(=O)NCc2ccccc2)cc1 — lower, -3.96%
- NC(=O)c1ccsc1NC(=O)COC(=O)Cc1n[nH]c(=O)c2ccccc12 — lower, -0.52%
- CCCCN(C(=O)c1ccc(OC(F)(F)F)cc1)c1c(N)n(CCC)c(=O)[nH]c1=O — higher, 7.36%
- COc1cccc(OC)c1C(=O)OCC(=O)/C(C#N)=C(\C)N — higher, 13.3%
- CSCC(=O)N1CCCC(C(=O)c2cc(F)ccc2F)C1 (stereo not given) — lower, -14.2%
- C/C(CC1CC(C)(C)OC1=O)=N/Nc1nc(-c2ccccc2)cs1 (stereo not given) — higher, 4.49%
- CCc1ccccc1NC(=O)[C@@H]1CCC(=O)N1C1OC(=O)c2c1ccc(OC)c2OC (stereo not given in full) — higher, 11.2%
- O=C(NCC1CC1)c1onc(CSc2ccccc2)c1C(=O)NCC1CC1 — lower, -4.02%
- CCn1c(SCC(=O)NC2CC2)nnc1-c1ccccn1 — lower, -5.81%
- COC(=O)C1(C)NC(c2ccc(F)cc2)C2C(=O)N(c3ccccc3)C(=O)C21 (stereo not given) — higher, 1.51%
- Cc1n[nH]c(=O)c2c1nnn2Cc1ccc(F)cc1 — higher, 2.64%
- Cc1cc(C)cc(C(=O)N(CCc2ccccc2)C2=CC3CCC(C2)N3C)c1 (stereo not given) — higher, 11.3%
- CCOC(=O)c1cnc(SCC(=O)Nc2ccccc2C(=O)OC)nc1N — higher, 2.55%
- O=C(O)CCCn1cc(NC(=O)COc2cccc(Cl)c2)cn1 — higher, 15.6%
- COC(CNC(=O)Cn1ncc2ccsc2c1=O)OC — higher, 1.39%
- CN(C)S(=O)(=O)Oc1ccccc1C(=O)Nc1ccccc1Cl — higher, 1.66%
- O=C(COC(=O)CCc1c[nH]c(=O)[nH]1)Nc1ccccc1Cl — lower, -3.16%
- CCc1nc(N2CCN(C(C)=O)CC2)c2c3c(sc2n1)CCCC3 — lower, -8.93%
- COc1cccc(NC(=O)c2ccc3c(SCC(=O)O)c4c(nc3c2)CCCC4)c1 — higher, 1.27%
- CC(C)CCNC(=O)c1ccc2c(Cl)c3c(nc2c1)CCC3 — lower, -1.39%
- CC(C)NC(=O)COCc1cc(-c2ccc3c(c2)OCO3)on1 — lower, -5.4%
- N#CC1(NC(=O)COc2ccc3oc4ccccc4c3c2)CCCCC1 — lower, -4.35%
- Brc1ccccc1CN1CCC(Cc2ccccc2)CC1 — higher, 4.82%
- O=C(c1ccccc1)c1ccc2nc(N3CCCCC3)c3nncn3c2c1 — lower, -11.4%
- COc1ccc(C2c3ccc(O)cc3Oc3ncn(CCCO)c(=N)c32)cc1OC (stereo not given) — lower, -10.4%
- CS(=O)(=O)N1CCN(CC(=O)NC2CCCC2)CC1 — lower, -2.25%
- CCOC(=O)C1CCCN(C(=O)/C=C/c2ccc(OC)cc2)C1 (stereo not given) — higher, 0.35%
- O=C(NCCCn1ccnc1)Nc1ccc(Cl)cc1Cl — lower, -0.95%
- COc1ccc(S(=O)(=O)N2CCCC(C(=O)NCCCn3ccnc3)C2)cc1OC (stereo not given) — higher, 10.8%
- CC1Cc2ccccc2N1C(=O)Cn1cnc2ccccc2c1=O (stereo not given) — higher, 6.28%
- Cc1ccn2cc(-c3nonc3C)cc2c1 — higher, 15.2%
- O=C(CN1C(=O)C2C3C=CC(C3)C2C1=O)NCC1COc2ccccc2O1 (stereo not given) — higher, 1.48%
- CC(C)OC(=O)CN1C(=O)C(=O)c2ccccc21 — higher, 7.48%
- c1ccc(CSc2ncnc3c2sc2nc(N4CCOCC4)c4c(c23)CCCC4)cc1 — higher, 10.1%
- C#CCOCCOCCOCCNc1nc(N2CCN(C(=O)[C@H](CCCN=C(N)N)n3cc(C(N)[C@@H](C)CC)nn3)CC2)nc(N2CCN(C(=O)[C@H](CO)n3cc([C@@H](N)C(C)C)nn3)CC2)n1 (stereo not given in full) — lower, -10.2%
- C#CCOCCOCCOCCNc1nc(N2CCN(C(=O)Cn3cc(CCO)nn3)CC2)nc(N2CCN(C(=O)Cn3cc(CCCN=C(N)N)nn3)CC2)n1 — higher, 6.34%
- C#CCOCCOCCOCCNc1nc(N2CCN(C(=O)C([C@@H](C)O)n3cc([C@@H](N)CCCCN)nn3)CC2)nc(N2CCN(C(=O)[C@H](CCCCN)n3cc(CN)nn3)CC2)n1 (stereo not given in full) — higher, 1.85%
- C#CCOCCOCCOCCNc1nc(N2CCN(C(=O)Cn3cc(CCO)nn3)CC2)nc(N2CCN(C(=O)[C@H](CCCCN)n3cc(CCCC)nn3)CC2)n1 — higher, 0.16%
- C#CCOCCOCCOCCNc1nc(N2CCN(C(=O)[C@H](CCC(=O)O)n3cc(CN)nn3)CC2)nc(N2CCN(C(=O)[C@H](CCC(=O)O)n3cc(CN)nn3)CC2)n1 — lower, -3.45%
- C#CCOCCOCCOCCNc1nc(N2CCN(C(=O)[C@H](CCCCN)n3cc(CCC(=O)O)nn3)CC2)nc(N2CCN(C(=O)[C@H](CCCCN)n3cc(CC(C)O)nn3)CC2)n1 (stereo not given in full) — higher, 0.88%
- Cc1ccccc1NC(=O)C(C)OC(=O)CCC(=O)N(CC(C)C)c1c(N)n(CC(C)C)c(=O)[nH]c1=O (stereo not given) — lower, -6.93%
- CC(Cc1cccs1)NC(=O)c1cccc(Cl)c1 (stereo not given) — higher, 5.14%
- NC(=O)C1CCN(C(=O)/C(=C/c2ccco2)NC(=O)c2ccccc2)CC1 — higher, 1.8%
- CN(CCCNC(=O)CN1C(=O)CC(C)(C)S(=O)(=O)c2ccccc21)C1CCCCC1 — lower, -2.22%
- CC(NC(=O)c1ccccc1C(=O)O)c1ccc(-n2ccnc2)cc1 (stereo not given) — lower, -8.08%
- CCCOCC(O)CC(CC)C(=O)NNC(=S)Nc1ccccc1 (stereo not given) — higher, 2.14%
- O=C(O)CCn1c(O)c(C=C2N=c3ccccc3=N2)sc1=S — higher, -0.19%
- COC(=O)c1ccccc1NC(=O)C1CCN(S(=O)(=O)c2cc(OC)ccc2OC)CC1 — higher, 4.15%
- Nc1cc(N2CCCCCC2)c2nonc2c1[N+](=O)[O-] — higher, 7.26%
- Cc1nnc(SCC(=O)N2c3ccccc3C(C)(c3ccc(Cl)cc3)CC2(C)C)s1 (stereo not given) — higher, 5.93%
- CSCCNC(=O)c1ccc2nc(Cc3ccccc3F)oc2c1 — higher, 1.28%
- COC(=O)c1c(NC(=O)C2CC(C)=C(C)CC2C(=O)O)sc2c1CCCCC2 (stereo not given) — higher, 4.27%
- CC1=C(C)CC(C(=O)NNC(=O)c2ccccc2O)C(C(=O)O)C1 (stereo not given) — lower, -13%
- C=CCNC(=O)C1CC=CCC1C(=O)O (stereo not given) — higher, -0.29%
- CCCCCCSc1ccc(-c2nc3ccc(Cl)cn3c2NCc2ccccc2)cc1 — lower, -5.85%
- CCCCNc1c(-c2ccc(OC)c(Sc3ccc(OC)cc3)c2)nc2ccc(Cl)cn12 — higher, 23%
- COc1ccc(C2=Nn3c(nnc3-c3ccccc3OC)SC2)cc1OC1CCCC1 — higher, 29.8%
- O=C1C=C(NS(=O)(=O)c2ccccc2)C(=O)c2ccccc21 — higher, 1.55%
- CC(NC(=O)c1ccccc1)C(=O)Nc1ccccc1 (stereo not given) — lower, -0.42%

`CSc1ccc(CCNC(=O)C2CCN(c3nnc(-n4cccc4)s3)CC2)cc1` was tested, and the response was 77.9% (active).
In the case of `CSc1ccc(CNC(=O)c2ccc(NC(=O)C3=CSCCO3)cc2)cc1`, the response is reported as 98.2% (active).
`CC1(C)C=Cc2c(ccc3c2OC[C@@H](c2ccc(O)cc2O)C3)O1` was tested, and the response was 45% (active).
In the case of `COc1ccc2c(c1OC)C(=O)OC2Nc1nc(-c2ccccc2)cs1` (stereo not given), the response is reported as 43.4% (active).
In the case of `CCCN(CCc1ccccc1)C1CCc2c(O)cccc2C1` (stereo not given), the response is reported as 56.8% (active).
With `O=C(Nc1ccccc1Cl)/C(Cl)=C(\Cl)S(=O)c1ccccc1` (stereo not given) the response was 56.9% (active).
For `CC(=O)c1ccc(NC(=O)c2ccc3c(Cl)c4c(nc3c2)CCCC4)cc1`, the response was 60.5% (active).
For `c1ccc(CC2CCN(c3nc4ccccc4n4cnnc34)CC2)cc1`, the response was 68% (active).
For `CSc1nc(-c2ccccc2)nc(C(Cl)Cl)n1`, the response was 81.7% (active).
`CCN1CCC(O)(/C=C/c2ccc(C)cc2)C(C(=O)/C=C/c2ccc(C)cc2)C1` (stereo not given) was tested, and the response was 52.9% (active).
`O=C(NCCCn1ccnc1)C1CCCN(S(=O)(=O)c2cc(Cl)ccc2Cl)C1` (stereo not given) was tested, and the response was 105% (active).
With `O=C1C(=O)N(CC2COc3ccccc3O2)c2ccccc21` (stereo not given) the response was 45.6% (active).
`C#CCOCCOCCOCCNc1nc(N2CCN(C(=O)CCCCCCCCCCNC(=O)Cn3cc(CCCCCN)nn3)CC2)nc(N2CCN(C(=O)CCCCCCCCCCNC(=O)[C@H](CO)n3cc(CCCSC)nn3)CC2)n1` was tested, and the response was 64.5% (active).
With `C#CCOCCOCCOCCNc1nc(N2CCN(C(=O)CCCCCCCCCCNC(=O)[C@H]([C@@H](C)CC)n3cc(CCCCN=C(N)N)nn3)CC2)nc(N2CCN(C(=O)CCCCCCCCCCNC(=O)[C@H](CO)n3cc(CCCSC)nn3)CC2)n1` the response was 96.3% (active).
For `C#CCOCCOCCOCCNc1nc(N2CCN(C(=O)CCCCCCCCCCNC(=O)[C@H](CCCCN)n3cc(C)nn3)CC2)nc(N2CCN(C(=O)CCCCCCCCCCNC(=O)[C@H](CO)n3cc(CCCSC)nn3)CC2)n1`, the response was 77% (active).
For `CC1=C(C)CC(C(=O)NNC(=O)c2csc3c2CCC(C(C)(C)C)C3)C(C(=O)O)C1` (stereo not given), the response was 61% (active).
With `CCCCNc1c(-c2cccc(Sc3ccc(OC)cc3)c2)nc2ccccn12` the response was 45% (active).
For `O=C(NC1=CC(=O)c2ccccc2C1=O)c1ccccc1`, the response was 84% (active).
